Source: PubChem (several laboratories)
A selection: hits, their analogues and other compounds. The true share with any hit is near 2.3%.
Mcl1 Bid PPI: Mcl-1/Bid interaction inhibition; Q07820; TR-FRET Mcl-1/Bid-Dy647 peptide binding, 1536-well; inhibition, % at 21.7 µM; 0.97% of 220,000 active;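 active = compounds that cut the binding signal by more than half at the single screening dose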;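 also: His-tagged Mcl-1 with europium anti-His antibody binding Bid BH3 peptide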
MCL1-BIM inh: MCL1-BIM-BH3 interaction inhibition (human). GST-MCL1 / FITC-Bim-BH3 fluorescence polarization. inhibition, % at 10.9 µM. 0.68% of 320,000 active;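 active = inhibition above the mean inhibition of all tested compounds plus 3 SD, set per campaign, cut at about 40% in these data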;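 also: higher means more loss of mP so more displacement of Bim peptide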
Mcl-1 Bim block: human Bim-Mcl-1 interaction inhibition; Q07820; 0.1% of 190,000 active; Bead-based flow cytometry, Bim peptide-Mcl-1 binding; inhibition, % at 10 µM; AID 1009; in the data active = inhibition above about 40%
Mcl1 Noxa PPI: Mcl-1/Noxa interaction inhibition | Q07820 | TR-FRET Mcl-1/Noxa peptide binding, 2 h | inhibition, % at 21.7 µM | 1.5% of 220,000 active | AID 1022;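 active = compounds that cut the protein-peptide binding signal by more than 50% relative to plate controls in a single-dose test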;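 also: His-tagged Mcl-1 with rhodamine Noxa BH3 peptide and terbium anti-His antibody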
GLD-1 TGE inh: GLD-1-TGE RNA interaction inhibition (C. elegans). Q17339. purified GLD-1 + fluorescein TGE RNA, fluorescence polarization. inhibition, % at 5.96 µM. 0.44% of 320,000 active;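 active = percent inhibition above a per-plate cutoff, the plate mean of test compounds plus 3 SD, cut at about 30% in these data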
Target sequence (Q17339 whole entry, looked up): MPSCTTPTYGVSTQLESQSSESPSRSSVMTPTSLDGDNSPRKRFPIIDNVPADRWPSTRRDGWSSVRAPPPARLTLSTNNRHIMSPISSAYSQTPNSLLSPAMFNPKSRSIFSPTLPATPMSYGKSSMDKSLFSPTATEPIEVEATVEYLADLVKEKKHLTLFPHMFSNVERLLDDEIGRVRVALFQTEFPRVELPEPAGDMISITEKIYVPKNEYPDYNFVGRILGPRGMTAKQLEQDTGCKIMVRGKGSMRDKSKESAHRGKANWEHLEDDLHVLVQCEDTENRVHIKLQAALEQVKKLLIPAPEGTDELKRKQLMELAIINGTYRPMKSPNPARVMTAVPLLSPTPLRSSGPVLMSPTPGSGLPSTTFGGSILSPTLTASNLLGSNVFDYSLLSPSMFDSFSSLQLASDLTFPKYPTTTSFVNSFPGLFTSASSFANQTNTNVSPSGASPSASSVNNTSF
Bcl-xL primary: inhibitors of human Bcl-xL. 0.7% of 320,000 active. Q07817. inhibition, % at 10.9 µM. AID 2129. GST-Bcl-xL / FITC-Bim BH3 peptide fluorescence polarization;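 active = inhibition above the mean of all tested compounds plus 3 SD, cutoff set per campaign, cut at about 30% in these data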;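 also: inhibitors lower millipolarization by displacing the labeled peptide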
Hits are given with their value; - = inactive; . = not tested or not shown.

SMILES | Mcl1 Bid PPI | MCL1-BIM inh | Mcl-1 Bim block | Mcl1 Noxa PPI | GLD-1 TGE inh | Bcl-xL primary
CCOC(=O)Cc1csc(SCC(=O)Nc2sc3c(c2C(N)=O)CCC3)n1 | - | - | - | 71.2 | - | -
COc1ccc(N/C(=C(/C(Cl)=C(Cl)Cl)[N+](=O)[O-])n2nnc3ccccc32)cc1 | 91 | 41 | - | - | - | 39
Cc1ccccc1N/C(=C(/C(Cl)=C(Cl)Cl)[N+](=O)[O-])n1nnc2ccccc21 | 54 | - | - | - | - | -
Nc1ccc(-c2ccc(N)c([N+](=O)[O-])c2)cc1[N+](=O)[O-] | - | - | - | 50.8 | - | -
COc1cccc(CN2CCNC(=O)C2CC(=O)N(C)Cc2cnccn2)c1OC (stereo unspecified) | - | - | - | - | - | -
Cn1c(N)c(C(=O)CSc2nc(N)cc(N)n2)c(=O)n(C)c1=O | - | - | - | - | - | -
COc1ccc(C(=O)Nc2cccc(/C=C/c3nc4ccccc4c(=O)[nH]3)c2)cc1 | - | - | . | 57 | - | -
C=CCN1C(=O)/C(=C\C=C2\N(C)c3ccccc3C2(C)C)SC1=S | - | - | - | - | - | -
CN1CCC(N(C)S(=O)(=O)c2ccc(C(C)(C)C)cc2)CC1 | . | - | . | . | - | -
Cc1ccc(/C=C/C(=O)Nc2cccc(S(=O)(=O)N3CCOCC3)c2)o1 | - | - | - | 53 | - | -
O=[N+]([O-])c1cc(Cl)cc(/C=N/NC(=S)Nc2ccc(S(=O)(=O)N3CCOCC3)cc2)c1O | 67.3 | - | . | 85.4 | - | -
CN1C(=O)/C(=C/c2ccccc2OCc2cccc(F)c2)NC1=S | 77.7 | - | - | - | - | -
CC1(C2CC2)NC(=O)N(CC(=O)N2CCN(c3ccccc3)CC2)C1=O (stereo unspecified) | . | - | . | . | - | -
COc1ccc(C(CNC(=O)c2ccc(-c3ccccc3)cc2)N(C)C)cc1OC (stereo unspecified) | . | - | . | . | - | -
FC(F)(F)c1cccc(CN2CCCCCC2)c1 | 51.5 | - | - | - | - | -
COc1ccc(Cl)cc1NC(=O)CN(C)C(=O)c1ccc(N2CCCCCC2)c([N+](=O)[O-])c1 | . | - | . | . | - | -
Cc1ccsc1CN(C)C(=O)CN1C(=O)NC2(CCCc3ccccc32)C1=O (stereo unspecified) | . | - | . | . | - | -
O=C(Nc1nc2ccccc2s1)c1cc(-c2ccco2)nc2ccccc12 | 63 | - | - | 59 | - | -
O=c1c(CN2CCN(Cc3ccccc3F)C(CCO)C2)coc2ccccc12 (stereo unspecified) | . | - | . | . | - | -
CC(=O)c1ccc(NC(=O)NC2CC(=O)N(c3ccc4c(c3)OCCO4)C2)cc1 (stereo unspecified) | . | - | . | . | - | -
CCOC(=O)C(=O)c1c(C)cc2ccccn12 | - | . | - | - | . | .
O=C1NC2(CCCCC2)C(=O)N1CC(=O)N1CCc2ccccc21 | . | . | . | . | - | .
Cn1c(Cc2cccs2)nnc1SCC(=O)Nc1ccc(C(N)=O)cc1 | . | - | . | . | - | -
Cc1cccc(NC(=O)C2CCN(c3nc(C)cc(C)n3)CC2)c1 | 94 | - | - | - | - | -
Cc1ccc(/C=C2/Sc3ccc(C(=O)N4CCN(C)CC4)cc3NC2=O)cc1 | . | - | . | . | - | 37
SMILES | Mcl1 Bid PPI | MCL1-BIM inh | Mcl-1 Bim block | Mcl1 Noxa PPI | GLD-1 TGE inh | Bcl-xL primary
c1ccc(C(c2nnnn2C2CCCCC2)N2CCc3ccccc3C2)nc1 (stereo unspecified) | - | - | - | - | - | 30
O=C(CCS(=O)(=O)Cc1ccc(Cl)cc1)NCCc1ccccc1 | - | - | - | - | - | -
COc1cccc2[nH]c3c(N4CCc5ccccc5C4)ncnc3c12 | - | - | . | 62.0 | - | -
CN(C(=O)NC1CCCCC1)c1ccccc1 | - | - | 51.0 | - | - | -
OC(CNC1CCCC1)COc1ccc(-c2ccccc2)cc1 (stereo unspecified) | - | - | - | - | - | -
O=C1NC(=Nc2ccccc2)/C(=C/c2ccco2)S1 | - | 47 | - | - | - | 42
CCN(CC)c1ccc(NC(=O)Cn2ncc3c(C)n(Cc4ccccc4F)c(C)c3c2=O)c(C)c1 | 65 | - | - | 64 | - | -
CC1=C/C(=C\C=C(C#N)C#N)N(C)c2ccccc21 | - | - | . | - | - | 35
CSc1nc(SCC(N)=O)c2c3c(sc2n1)CN(C)CC3 | - | - | - | - | - | -
CC(C)c1ccc(NC(=O)C2CCCCN2S(=O)(=O)c2ccccc2)cc1 (stereo unspecified) | . | - | . | . | - | -
Nc1cc(=O)[nH]c(SCC(=O)N2CCCc3ccccc32)n1 | - | - | - | - | - | -
Cc1cc(NC(=O)c2cc3cccc([N+](=O)[O-])c3[nH]2)ccc1F | - | - | . | 54 | - | -
Cc1ccc(-c2csc(NC(=O)c3ccno3)n2)cc1 | - | - | - | 56 | - | -
COc1ccc(NC(=O)CS(=O)CC(=O)Nc2ccc(-n3cnnn3)c(C)c2)cc1 (stereo unspecified) | . | - | . | . | - | -
O=C(CSc1nc2ccsc2c(=O)n1Cc1ccccc1)NCC1CCCO1 (stereo unspecified) | - | - | - | - | - | -
O=Cc1cc(Br)c(OC(=O)N2CCOCC2)c(Br)c1 | . | - | . | . | - | -
Clc1ccc2c(c1)C1OCCC1C(c1ccco1)N2 (stereo unspecified) | - | - | - | - | - | 32.2
O=C(Nc1nccs1)c1cccc(N2C(=O)c3cccc4c([N+](=O)[O-])ccc(c34)C2=O)c1 | 100.9 | 46.6 | - | 92.5 | 69.3 | 42.9
CC1(C)Cc2cccc(OCC(=O)OCC(=O)Nc3cccc(S(N)(=O)=O)c3)c2O1 | 92.6 | - | . | - | - | -
O=C(COC(=O)c1ccc([N+](=O)[O-])o1)Nc1ccc2c(c1)OCO2 | . | . | . | . | - | .
COc1cc(NC(=O)COc2ccccc2[N+](=O)[O-])ccc1NC(=O)c1cccs1 | - | . | - | 57.0 | . | .
COc1cc(N2C(=O)C=CC2=O)c(OC)cc1Cl | - | - | . | 59 | - | -
O=C(N/N=C/c1cccnc1)c1ccc(CN2c3cccc4cccc(c34)S2(=O)=O)cc1 | - | - | - | 66.3 | - | -
C=C(C)C(=O)Nc1cccc(C2=NOC3(C2)C[C@@H](C(N)=O)N(C(=O)/C=C/CC)C3)c1 (stereo partly specified) | - | - | . | - | - | -
CCOc1ccc(N)c(SSc2cc(OCC)ccc2N)c1 | . | - | . | . | - | -
SMILES | Mcl1 Bid PPI | MCL1-BIM inh | Mcl-1 Bim block | Mcl1 Noxa PPI | GLD-1 TGE inh | Bcl-xL primary
CSc1nc2ccc3nc(NC(=O)c4cccs4)sc3c2s1 | 65.9 | - | - | - | - | -
COc1ccc2cc(C(=O)/C=C/c3cc(OC)c(O)c(OC)c3)ccc2c1 | . | - | . | . | - | -
CCN1CC(CN(C)Cc2cn(-c3ccc(C)cc3)nc2-c2cccc(C)c2)CC1=O (stereo unspecified) | - | - | - | - | - | -
Cc1ccc(/C=N/OC(=O)c2c(C)noc2-c2snnc2C)cc1 | 63.3 | - | . | - | - | -
COc1ccc2c(c1)cc(C(=O)N[C@H](C(=O)N1CCC(C(=O)O)CC1)C(C)C)n2C | . | - | . | . | - | -
Cc1ccnc(NC(=O)CNC(=O)c2ccccc2Br)c1 | . | - | . | . | - | -
CCN(CC)c1ccc(NC(=O)c2ccc3c(c2)c(C)c(C)n3C)cc1 | - | - | - | 77 | - | -
CSc1nc2ccc3nc(NC(=O)c4ccc(Cl)s4)sc3c2s1 | 66.1 | - | - | 52.3 | - | -
Cn1cc(C=O)c2cc(F)ccc21 | - | - | - | - | - | -
